Assay results as given in PubChem BioAssay (NCI).
Compounds without any hit were thinned out: in the full panel of roughly 83,000, 20% have a hit.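 A percent growth of 40 corresponds to 60% growth inhibition; 0 means no net growth; -100 means all cells died. Active threshold: below 10.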 Active and inactive are the calls of the source.

Key:
Test in all cases: NCI-60 one-dose screen, 48 h (100 = growth as untreated, 0 = no growth, -100 = all killed)
Details in all cases: 10 µM unless noted
HCT-15 colon = test system: HCT-15 colon
SNB-75 CNS = test system: SNB-75 CNS
SNB-19 CNS = test system: SNB-19 CNS
U251 CNS = test system: U251 CNS
PC-3 prostate = test system: PC-3 prostate
SK-MEL-5 melanoma = test system: SK-MEL-5 melanoma
UACC-62 melanoma = test system: UACC-62 melanoma
LOX IMVI melanoma = test system: LOX IMVI melanoma
SK-MEL-28 melanoma = test system: SK-MEL-28 melanoma
SK-MEL-2 melanoma = test system: SK-MEL-2 melanoma
EKVX NSCLC = test system: EKVX NSCLC
SN12C renal = test system: SN12C renal
UO-31 renal = test system: UO-31 renal
TK-10 renal = test system: TK-10 renal
ACHN renal = test system: ACHN renal
CAKI-1 renal = test system: CAKI-1 renal
CCRF-CEM leukemia = test system: CCRF-CEM leukemia
MOLT-4 leukemia = test system: MOLT-4 leukemia
A498 renal = test system: A498 renal
HT29 colon = test system: HT29 colon

Measured: growth

O=C(N/N=C/c1ccsc1)c1[nH]c2ccc(Br)cc2c1-c1ccccc1
active: HCT-15 colon -62.8% | SNB-75 CNS -32.3% | SNB-19 CNS -41.5% | U251 CNS -89.1% | PC-3 prostate -26.1% | SK-MEL-5 melanoma -97.2% | UACC-62 melanoma -91.6% | LOX IMVI melanoma -100% | SK-MEL-28 melanoma -87.4% | SK-MEL-2 melanoma -82.8% | EKVX NSCLC -26.3% | SN12C renal -87.5% | UO-31 renal -49.4% | TK-10 renal -13.3% | ACHN renal -28% | CAKI-1 renal -21.8% | CCRF-CEM leukemia 6.69% | MOLT-4 leukemia -8.25%

CC1=C(C)C(=O)C(NCCN2CCOCC2)=C(Br)C1=O
inactive: HCT-15 colon 90.7% | SNB-75 CNS 106% | SNB-19 CNS 91.3% | U251 CNS 44.8% | PC-3 prostate 61.8% | SK-MEL-5 melanoma 62.1% | UACC-62 melanoma 39.4% | SK-MEL-28 melanoma 75.4% | SK-MEL-2 melanoma 68.9% | EKVX NSCLC 46.4% | SN12C renal 52% | UO-31 renal 44.7% | TK-10 renal 150% | ACHN renal 62.3% | CAKI-1 renal 45.3% | A498 renal 124%
active: LOX IMVI melanoma -28.5% | CCRF-CEM leukemia -21% | MOLT-4 leukemia 0.284%

O=C1Nc2cc(-c3ccc(NS(=O)(=O)c4ccc(C(F)(F)F)cc4)cc3)ccc2/C1=C/c1ccc[nH]1
inactive: HCT-15 colon 15.8% | HT29 colon 12.2% | SNB-75 CNS 18.6% | PC-3 prostate 31.2% | SK-MEL-5 melanoma 42.7% | UACC-62 melanoma 30.5% | LOX IMVI melanoma 46.1% | SK-MEL-28 melanoma 47.4% | SK-MEL-2 melanoma 22.5% | EKVX NSCLC 19.5% | UO-31 renal 31.1% | TK-10 renal 32.5% | ACHN renal 31.1% | CAKI-1 renal 32.9% | A498 renal 28.9% | CCRF-CEM leukemia 18.5%
active: SN12C renal 4.64% | MOLT-4 leukemia 6.52%

Cn1cc(-c2cc(N)n3nc(-c4c[nH]c5ccccc45)cc3n2)c2cc(Cl)ccc21
active: HCT-15 colon -77.3% | SNB-75 CNS -14.7% | U251 CNS -94.7% | PC-3 prostate -27.2% | SK-MEL-5 melanoma -97.6% | UACC-62 melanoma -76.9% | LOX IMVI melanoma -82.5% | SK-MEL-28 melanoma -90.2% | SK-MEL-2 melanoma -64.6% | EKVX NSCLC -77% | SN12C renal -81.2% | UO-31 renal -80.1% | TK-10 renal -90.2% | ACHN renal -75.6% | CAKI-1 renal -63.6% | A498 renal -59.1% | CCRF-CEM leukemia -16.2% | MOLT-4 leukemia 6.43%

C=CC(=O)Nc1ccc(C(=O)/C=C/c2ccc(N(C)C)cc2)c(O)c1
active: HCT-15 colon -17.2% | U251 CNS -56.4% | SK-MEL-5 melanoma 2.1% | UACC-62 melanoma -25.3% | LOX IMVI melanoma -60.3% | SK-MEL-28 melanoma -6.18% | SK-MEL-2 melanoma 3.4% | SN12C renal 5.34% | UO-31 renal 1.04% | ACHN renal -47.5% | CAKI-1 renal -18.1% | MOLT-4 leukemia 7.05%
inactive: SNB-75 CNS 28.1% | SNB-19 CNS 28.2% | PC-3 prostate 34.4% | EKVX NSCLC 17.3% | TK-10 renal 23.9% | A498 renal 42.8% | CCRF-CEM leukemia 11.2%

Cc1ccc2nc(COc3ccc(C(=O)NNC(=O)Nc4ccc(Cl)c(C(F)(F)F)c4)cc3)[nH]c2c1
active: U251 CNS -1.34% | SK-MEL-28 melanoma -35.4%
inactive: HCT-15 colon 97.2% | SNB-75 CNS 94.1% | SNB-19 CNS 24.9% | PC-3 prostate 18.1% | SK-MEL-5 melanoma 35.3% | UACC-62 melanoma 40.1% | LOX IMVI melanoma 69.1% | SK-MEL-2 melanoma 98.4% | EKVX NSCLC 77.3% | SN12C renal 38.7% | UO-31 renal 110% | TK-10 renal 110% | ACHN renal 89.7% | CAKI-1 renal 73.2% | A498 renal 116% | CCRF-CEM leukemia 41.6% | MOLT-4 leukemia 75.5%

Cc1ccc(C(=O)Nc2cccc(C(=O)NC(=S)Nc3ccc(S(N)(=O)=O)cc3)c2)cc1
inactive: HCT-15 colon 80.5% | SNB-75 CNS 50.5% | SNB-19 CNS 83.1% | U251 CNS 84.4% | SK-MEL-5 melanoma 49.8% | UACC-62 melanoma 69.4% | LOX IMVI melanoma 78.8% | SK-MEL-28 melanoma 79.8% | SK-MEL-2 melanoma 82.7% | EKVX NSCLC 88.2% | SN12C renal 76.8% | UO-31 renal 69.4% | TK-10 renal 104% | ACHN renal 69.3% | A498 renal 109% | CCRF-CEM leukemia 84.5% | MOLT-4 leukemia 59.2%

Nc1cc(-c2c[nH]c3ccc(Br)cc23)nc2cc(-c3c[nH]c4ccccc34)nn12
active: HCT-15 colon -67% | SNB-75 CNS -11% | SNB-19 CNS -77.6% | U251 CNS -83.3% | PC-3 prostate -21.1% | SK-MEL-5 melanoma -96.4% | UACC-62 melanoma -89.4% | LOX IMVI melanoma -86.8% | SK-MEL-28 melanoma -98.5% | SK-MEL-2 melanoma -66.8% | EKVX NSCLC -67.5% | SN12C renal -66.3% | UO-31 renal -54% | TK-10 renal -57.3% | ACHN renal -35.5% | CAKI-1 renal -48.6% | A498 renal -77.3% | CCRF-CEM leukemia -13.8% | MOLT-4 leukemia 3.76%

Nc1nn2c(-c3cc4cc(Br)ccc4oc3=O)ccnc2c1N=Nc1ccccc1
inactive: HCT-15 colon 53.4% | PC-3 prostate 14.4% | UACC-62 melanoma 31.6% | LOX IMVI melanoma 18% | SK-MEL-28 melanoma 52.5% | SK-MEL-2 melanoma 16.1% | EKVX NSCLC 36.4% | UO-31 renal 30.2% | TK-10 renal 39.9% | CAKI-1 renal 15.1% | CCRF-CEM leukemia 94.5% | MOLT-4 leukemia 87.1%
active: SNB-75 CNS -59.8% | SNB-19 CNS -54.5% | U251 CNS -11.2% | SK-MEL-5 melanoma -20.8% | SN12C renal -24.4% | ACHN renal 0.225% | A498 renal -17%

O=C(NN1C(=O)/C(=C/C=C/c2ccc([N+](=O)[O-])o2)SC1=S)c1ccc([N+](=O)[O-])cc1
active: HCT-15 colon -85.4% | SNB-75 CNS -91.1% | SNB-19 CNS -100% | U251 CNS -89.4% | PC-3 prostate -72.5% | SK-MEL-5 melanoma -100% | UACC-62 melanoma -99.6% | LOX IMVI melanoma -97.1% | SK-MEL-28 melanoma -99% | SK-MEL-2 melanoma -89.8% | EKVX NSCLC -97.8% | SN12C renal -99.9% | UO-31 renal -100% | TK-10 renal -98% | ACHN renal -100% | CAKI-1 renal -100% | A498 renal -95.8% | CCRF-CEM leukemia -37.2%

CC(=O)C[n+]1cccc2c3ccccc3ccc21
inactive: HCT-15 colon 97.5% | SNB-75 CNS 113% | SNB-19 CNS 69.8% | U251 CNS 59.9% | PC-3 prostate 85.1% | SK-MEL-5 melanoma 56.6% | UACC-62 melanoma 73.3% | LOX IMVI melanoma 99.8% | SK-MEL-28 melanoma 95.6% | SK-MEL-2 melanoma 106% | EKVX NSCLC 56.6% | SN12C renal 80.1% | UO-31 renal 83% | TK-10 renal 101% | ACHN renal 92.1% | CAKI-1 renal 94.1% | A498 renal 110% | CCRF-CEM leukemia 65.5% | MOLT-4 leukemia 53.9%

COc1cc(CNC(=O)C[C@H](C)CCC=C(C)C)ccc1OCc1cn(-c2cccc(C(F)(F)F)c2)nn1
inactive: HCT-15 colon 56.8% | SNB-75 CNS 65.2% | SNB-19 CNS 97.2% | U251 CNS 51% | PC-3 prostate 82.5% | SK-MEL-5 melanoma 78.8% | UACC-62 melanoma 72.1% | LOX IMVI melanoma 80.7% | SK-MEL-28 melanoma 91.6% | SK-MEL-2 melanoma 111% | EKVX NSCLC 92.1% | SN12C renal 27.1% | UO-31 renal 75.7% | TK-10 renal 102% | ACHN renal 77.6% | CAKI-1 renal 73.6% | A498 renal 91% | CCRF-CEM leukemia 97.1% | MOLT-4 leukemia 84.8%

Cc1cc(N=C(N)c2ccccc2)ccc1OCCCCCCCCn1ccnc1
inactive: SNB-75 CNS 12.5% | PC-3 prostate 27.8% | EKVX NSCLC 20.7% | SN12C renal 12.7% | TK-10 renal 32.9% | CAKI-1 renal 20.2% | A498 renal 64.6% | CCRF-CEM leukemia 12.3%
active: HCT-15 colon 7% | UACC-62 melanoma -3.8% | LOX IMVI melanoma -80.7% | SK-MEL-28 melanoma -68.5% | SK-MEL-2 melanoma -28.2% | UO-31 renal -30.2% | ACHN renal 9.56%

CCOc1ccccc1[C@H]1C(C(=O)c2ccc(Cl)cc2)C2(N[C@@H]1c1ccccc1)C(=O)Nc1ccccc12 (stereo partly specified)
inactive: SNB-75 CNS 46.9% | SNB-19 CNS 27% | U251 CNS 29.9% | SK-MEL-28 melanoma 40.8% | TK-10 renal 36% | CCRF-CEM leukemia 12.1%
active: HCT-15 colon 7.49% | PC-3 prostate 7.19% | SK-MEL-5 melanoma -90.7% | UACC-62 melanoma -4.32% | LOX IMVI melanoma -48.1% | SK-MEL-2 melanoma -46.5% | EKVX NSCLC 9% | SN12C renal -77.8% | UO-31 renal 8.77% | ACHN renal 2.68% | CAKI-1 renal 8.88% | A498 renal -2.33% | MOLT-4 leukemia -26.4%

CCc1ccccc1NC(=O)N/C(N)=N/c1nc2ccccc2s1
active: HCT-15 colon 0.728% | SNB-75 CNS 3.91% | SNB-19 CNS 9.49% | U251 CNS -18.9% | SK-MEL-5 melanoma -59.1% | LOX IMVI melanoma -53.7% | SN12C renal 0.486% | ACHN renal 1.6% | CCRF-CEM leukemia 4.47% | MOLT-4 leukemia 6.27%
inactive: PC-3 prostate 21.8% | UACC-62 melanoma 13.8% | SK-MEL-28 melanoma 38% | SK-MEL-2 melanoma 10.6% | EKVX NSCLC 27.6% | UO-31 renal 34.7% | TK-10 renal 19.8% | A498 renal 60.3%

CN(C(=O)CN1C(=O)/C(=C/c2ccco2)SC1=S)C1CCS(=O)(=O)C1 (stereo unspecified)
inactive: HCT-15 colon 87.5% | SNB-75 CNS 89% | SNB-19 CNS 95.7% | U251 CNS 102% | PC-3 prostate 102% | SK-MEL-5 melanoma 98.5% | UACC-62 melanoma 90% | LOX IMVI melanoma 91.6% | SK-MEL-2 melanoma 98.5% | EKVX NSCLC 97.9% | SN12C renal 104% | UO-31 renal 87.8% | TK-10 renal 122% | ACHN renal 106% | CAKI-1 renal 93.5% | A498 renal 103% | CCRF-CEM leukemia 80.3% | MOLT-4 leukemia 100%

COc1c2c(cc3c1C(CCc1ccccc1)N(C)CC3)OCO2 (stereo unspecified)
active: HCT-15 colon 9.64% | SNB-75 CNS -1.4% | SNB-19 CNS 8.54% | U251 CNS -32.5% | SK-MEL-5 melanoma -98.2% | UACC-62 melanoma -24% | LOX IMVI melanoma -92% | SK-MEL-28 melanoma -5.44% | SK-MEL-2 melanoma -18.1% | SN12C renal 8.61% | A498 renal -15.4% | MOLT-4 leukemia 8.71%
inactive: PC-3 prostate 12.7% | EKVX NSCLC 16.1% | UO-31 renal 14.3% | TK-10 renal 33.5% | ACHN renal 14.9% | CAKI-1 renal 14.5% | CCRF-CEM leukemia 14.2%
